Assay outcomes as filed in PubChem.
Sampled rows, rich in hits. Any-hit rate of the full collection: about 17%.
TDP1 cell noCPT: qHTS for Inhibitors of human tyrosyl-DNA phosphodiesterase 1 (TDP1): qHTS in cells in absence of CPT; AID 686978, 2013; Potency, µM (titrated, usually from 46.2 µM), for inactives: at the top dose activity change, negative = growth inhibition, actives largely listed as inhibitors; DT40 Tdp1-/- hTDP1 cells, no CPT, ATP luminescence, 48 h; 420,000 compounds, 15% hits; also: % is scaled to controls: 0 for no effect and ±100 for the full control effect; nearly all actives have a fitted effect of over 55% in size
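Growth of hTDP1-complemented DT40 Tdp1-knockout cells is measured by ATP luminescence after at least 48 hr compound exposure at 37 °C, with DMSO substituting for the 20 nM CPT used in the parallel screen.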
S2 tox: Viability Counterscreen for Primary qHTS for Inhibitors of ATXN expression; AID 651635, 2014; Potency, µM (titrated, usually from 56.7 µM), most hits filed as cytotoxic; 400,000 compounds, 0.49% hits; S2 cells (HEK-293 line with an ATXN2-luciferase reporter) viability, CellTiter-Fluor protease fluorescence, 24 h; also: nearly all actives have a fitted effect of over 40% in size
DT40 TDP1 CPT: qHTS for Inhibitors of human tyrosyl-DNA phosphodiesterase 1 (TDP1): qHTS in cells in presence of CPT; chicken DT40 Tdp1-/-;hTDP1 cells + 20 nM CPT, ATP luminescence, 48 h; Potency, µM (series often up to 46.2 µM), for inactives: top-dose activity change, negative = growth inhibition, most hits filed as inhibitors; 420,000 compounds, 12% hits; AID 686979, 2013; also: % is scaled to controls: 0 for no effect and ±100 for the full control effect; nearly all actives have a fitted effect of over 55% in size
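Chicken DT40 Tdp1-/- cells complemented with human TDP1, 400 cells/well, exposed to compounds plus 20 nM camptothecin for at least 48 h at 37 C; viability read as ATP content by CellTiter-Glo luminescence.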
ATXN2 expr inh: Primary qHTS for Inhibitors of ATXN expression | HEK-293 ATXN2-luciferase reporter, luminescence, 24 h | AID 1745845, 2022 | Potency, µM (titrated, usually from 57 µM), for the others: at the highest dose activity change, negative = inhibition, hits mostly inhibitors | 360,000 compounds, 0.72% hits; also: % is scaled to controls: 0 for no effect and ±100 for the full control effect; nearly all actives have a fitted effect of over 55% in size
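qHTS (up to 57 uM final) was run with 24 h compound exposure of reporter cells at 37 °C. Each well was multiplexed: SteadyGlo luminescence measured ATXN2-luciferase expression after a fluorogenic Gly-Phe-AFC viability readout (25 uM final).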
TGFb inhibitor: qHTS for Inhibitors of TGF-b; HepG2 CAGA-GFP TGF-b/SMAD3 reporter, GFP fluorescence, 18 h; TGF-beta stimulated, 500 pg/mL final; Potency, µM (highest dose often 46.1 µM), inactives show at the top dose activity, negative = inhibition, most hits filed as inhibitors; 410,000 compounds, 1.2% hits; AID 588855, 2011; also: % is scaled to controls: 0 for no effect and ±100 for the full control effect; nearly all actives have a fitted effect of over 65% in size
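Inhibition of TGF-beta-driven CAGA-GFP reporter expression in HEPG2 cells is measured by cellular GFP fluorescence after 18 h stimulation with 500 pg/mL recombinant TGF-beta in 1% FBS medium at 37 degrees C.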
HepG2 tox: qHTS for Inhibitors of TGF-b: Cytotox Counterscreen; HepG2 CAGA-GFP viability, ATP luminescence, 18 h; Potency, µM (top dose mostly 46.1 µM), for inactives: at the top dose activity change, negative = cytotoxicity, usual class: cytotoxic; 410,000 compounds, 0.76% hits
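CellTiter-Glo luminescence gave cytotoxicity after 18 hours at 37 degrees C. The cells were HepG2 CAGA-GFP in 1% FBS DMEM, stimulated with 500 pg/mL TGF-beta after compound addition. %Activity was normalised to no-cell wells (complete cell-killing) and DMSO (no toxicity), and curves were fitted and classified.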
* = called active by the depositor; i = inactive; u = inconclusive; x = no result given. Calls follow the shape of the dose curve; as a rule, active = well fitted curve in the direction sought with a large enough effect; inconclusive = small, poorly fitted or top-dose-only effect, or another doubt; inactive = no such curve, though single readings can be large; an effect the other way counts as inactive or inconclusive. Potency is read from the fitted curve at half-maximal effect.

SMILES	TDP1 cell noCPT	S2 tox	DT40 TDP1 CPT	ATXN2 expr inh	TGFb inhibitor	HepG2 tox
CCc1ccccc1NC(=O)Nc1cccn(Cc2ccccc2F)c1=O	u	u	u	u	-8.4%	-29.4%
CCOC(=O)c1cccc(NC(=O)C2COc3ccc(OC)cc3C2)c1 (stereo not given)	u	i	u	-15.2%	3.8%	1.4%
C=CC[n+]1ccc(/C=C2\C=Cc3cc(C)ccc3N2CC)c2ccccc21	0.206µM*	9.47µM*	0.291µM*	u	2.82µM*	-47.1%
COC(=O)c1cc(NC(=O)CN(C)Cc2ccccc2)cc(C(=O)OC)c1	-8.3%	i	-14.6%	-1.3%	6.1%	2.4%
COc1cc(CN2CCOc3ccc(CN4CCC(Oc5cccnc5)CC4)cc3C2)ccc1F	20.6µM*	u	u	x	x	x
O=C(NC(=S)NCc1ccccc1)c1cccs1	10.2%	i	22.6%	12.6%	-13.9%	-6.9%
C[C@@]12C(=O)Nc3ccc(F)cc3C(=O)N1[C@H]1c3cc(Br)ccc3OC[C@@H]1[C@@H]2c1ccccc1	23.1µM*	i	u	u	-10.2%	-5.7%
CCN(CC)CCNC(=O)c1ccc(NC(=O)Cc2ccccc2F)cc1	-4.3%	u	17.8%	-32.4%	1.4%	0.6%
O=C(NC1CC1)c1ccc(NC(=O)C2CCC2)cc1	u	i	u	6.4%	-3.1%	-7.0%
CCOc1ccc(NC(=O)NCCc2c(C)nn(C)c2C)cc1	-27.2%	i	6.7%	5.1%	-7.9%	0.8%
CCCCn1nnnc1C(c1ccccc1)N1CCN(c2cc(C)ccc2C)CC1 (stereo not given)	u	i	u	-2.4%	x	x
CCN(CC)S(=O)(=O)c1ccc(NC(=O)[C@H](CSCc2ccccc2)N2Cc3ccccc3C2=O)cc1	u	x	20.6µM*	x	21.5%	-18.1%
O=C(CNC(=O)c1sc2ccccc2c1Cl)Nc1ccccc1F	-27.7%	i	-14.1%	5.8%	4.7%	-29.4%
c1ccc2c(c1)OCC(c1csc3ncnc(N4CCOCC4)c13)O2 (stereo not given)	u	i	u	-6.8%	-3.3%	-0.9%
CC(C)NC(=S)Nc1c(N)[nH]c(=O)[nH]c1=O	13.4%	i	-9.1%	-16.0%	1.1%	-23.1%
OCCN1CCN(c2nc(-c3ccccc3)nc3c2oc2ccccc23)CC1	16.4µM*	i	u	u	-10.7%	-42.2%
CCCCN(C)C(=O)c1ccc(Nc2nc(C(N)CCc3ccccc3)cs2)nc1 (stereo not given)	20.6µM*	u	14.6µM*	u	u	-89.3%
C=CCOc1ccc(/C(O)=C2/C(=O)C(=O)N(CCCn3ccnc3)C2c2ccco2)cc1 (stereo not given)	11.9%	u	-5.8%	x	-26.0%	3.3%
Cc1ccccc1CS(=O)(=O)c1cn(CC(=O)N2CCC(C)CC2)c2ccccc12	13µM*	u	-109.4%	-13.7%	-8.2%	-23.5%
Cc1csc2ncnc(N3CCN(S(=O)(=O)c4cccc(C(F)(F)F)c4)CC3)c12	3.66µM*	i	9.2µM*	-26.9%	u	-18.1%
N#CCC(=O)Nc1ccc(C(=O)N2CCN(S(=O)(=O)c3ccc4ccccc4c3)CC2)cc1	13.3%	i	-15.9%	7.6%	0.0%	-3.3%
CC(C)(C)C(=O)Nc1c(C(=O)N2CCN(c3ccc(F)cc3)CC2)oc2ccccc12	14.6µM*	i	18.4µM*	-20.8%	-22.2%	-22.6%
CCOC(=O)C1(CCCc2ccccc2)CCN(C(=O)c2cc(C)nn2CC)CC1	9.2µM*	u	18.4µM*	x	u	-37.5%
Fc1cccc(Cc2c(-c3cccc(Cl)c3)nc3c4ccccc4ccn23)c1	18.4µM*	i	23.1µM*	4.9%	-32.2%	-28.9%
O=S(=O)(c1ccccc1)[C@@]1(c2ccc(Br)cc2)C[C@@H]2ON=C(c3ccccc3)[C@@H]2C1	11.6µM*	i	u	1.8%	-6.2%	2.1%
SMILES	TDP1 cell noCPT	S2 tox	DT40 TDP1 CPT	ATXN2 expr inh	TGFb inhibitor	HepG2 tox
Cc1cc2nc(-c3ccc(NC(=O)c4ccccc4F)cc3)oc2cc1C	8.2µM*	x	u	x	-2.8%	-11.4%
CCOc1cc(C2C(C(=O)OC)=C(C)NC3=C2C(=O)c2ccccc23)ccc1OC (stereo not given)	20.6µM*	x	u	x	0.0%	-29.6%
Cc1cc(C)c2c(CC(=O)N(Cc3ccc(N(C)C)cc3)Cc3ccco3)coc2c1	20.6µM*	u	14.6µM*	u	u	-26.9%
O=C(Cc1ccccc1)Nc1ccccc1C(=O)NCC1CCCO1 (stereo not given)	6.1%	i	9.2%	4.0%	-2.6%	-17.6%
O=C(N/N=C/c1ccc([N+](=O)[O-])s1)c1ccccc1	4.11µM*	i	4.61µM*	u	11.2µM*	12.6µM*
CC(C)C(=O)Nc1ccc2c(c1)Cc1cc(NC(=O)C(C)C)ccc1-2	14.9%	i	-13.3%	-5.1%	-5.7%	-0.3%
Cc1cc(C)nc(NC(=O)c2cc(-c3ccc(C)s3)nc3ccccc23)c1	20.6µM*	i	u	-0.1%	-24.5%	-9.9%
CCN(CC)C(=O)Cn1cc(C(=O)C(=O)N2CCN(c3ccc([N+](=O)[O-])cc3)CC2)c2ccccc21	7.31µM*	u	6.51µM*	0.6%	17.2%	-3.8%
COc1ccc(NC(C)C(=O)N/N=C/c2ccc([N+](=O)[O-])s2)cc1 (stereo not given)	23.1µM*	u	16.4µM*	u	12.6µM*	17.8µM*
CC(C)OCC1CO1 (stereo not given)	u	i	4.2%	-10.6%	-8.5%	1.3%
CCn1c(SCC(=O)Nc2cc(C)on2)nnc1-c1c[nH]c2ccccc12	-21.9%	i	0.2%	-7.3%	12.8%	5.5%
O=C(CC1SC(=Nc2ccccc2)N(CCCO)C1=O)Nc1ccc(Cl)cc1 (stereo not given)	-22.6%	u	-22.4%	-28.5%	u	-11.8%
CN(c1nnc(NC(=O)Nc2ccc(Br)cc2)s1)C1CCCCC1	14.6µM*	x	u	x	-19.8%	-1.1%
CC[C@]1(C(=O)OC)[C@H]2C(=O)N(C)C(=O)[C@H]2[C@H]2CN=C(SC)N21	-3.6%	i	3.9%	5.0%	-3.1%	-0.9%
